Each structure is given as a SMILES string. Inconclusive results are not listed. Calls of active or inactive are those of the source. Calls follow the shape of the dose curve; as a rule, active = well fitted cell-killing curve with a large enough effect; inconclusive = small, poorly fitted or top-dose-only effect, or effect the other way; inactive = flat fitted curve, though single readings scatter. Where a SMILES comes first, the peptide text is derived from it. [ ]: non-standard residue; d: D form. Ala(indol-2-yl) = N[C@@H](Cc1cc2ccccc2[nH]1)C(=O)O; Aib = CC(C)(N)C(=O)O

From PubChem BioAssay (NCATS) come the findings set out here.
% is scaled to controls: 0 for no effect and ±100 for the full control effect; potency is read from the fitted curve at half-maximal effect.

This test concerns PA-1. Put plainly: Primary qHTS to identify gynecologic anti-cancer compounds using libraries of approved drugs and bioactive compounds (AID 1345084). Also: nearly all actives have a fitted effect of over 55% in size. Particulars: Gynecologic cancer cell panel viability, ATPlite luminescence, 48 h; series mostly up to 57.5 µM. The procedure, abridged: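 Luminescence from the ATPlite ATP-monitoring reagent indicates viable cell number; lower signal means cytotoxicity. Cells received compound 16 h after seeding and were exposed for 48 h across five concentrations.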
Turning to `O=C(OC[C@H]1O[C@@H](Oc2ccc(O)cc2CO)[C@H](O)[C@@H](O)[C@@H]1O)c1ccccc1`, the Potency entry was “inactive”.

In the case of `CC(C)(NC(=O)[C@@H](N)Cc1ccc(O)cc1)C(=O)N[C@@H](Cc1cc2ccccc2[nH]1)C(=O)N[C@@H](Cc1ccccc1)C(=O)O` (H-Y[Aib][Ala(indol-2-yl)]F-OH), the activity change, negative = cytotoxicity was 2.34% [at 11.6 µM] (inactive).

With `C=C1[C@@H](C)[C@H]2[C@H](Cc3ccccc3)NC(=O)[C@]23[C@H](OC(C)=O)/C=C/[C@](C)(O)C(=O)[C@@H](C)C/C=C/[C@H]3[C@@H]1O`, the Potency is 1780 nM (active).

Consider `COc1ccc2c3c([nH]c2c1)C(C=C(C)C)N1C(=O)C2CCCN2C(=O)C1C3` (centres undefined), for which the Potency result is “inactive”.

For the compound `CN[C@@H]1C[C@H]2O[C@@](C)([C@@H]1OC)n1c3ccccc3c3c4c(c5c6ccccc6n2c5c31)C(=O)NC4`, the Potency is 251 nM (active).

On to `CC1=C[C@H]2O[C@@H]3C[C@H]4OC(=O)/C=C/C=C/C(=O)OCC/C(C)=C/C(=O)OC[C@@]2(CC1)[C@]4(C)[C@]31CO1`, for which the Potency is 70.8 nM (active).

For the compound `CC(=O)OC[C@]12C[C@H](OC(=O)CC(C)C)C(C)=C[C@H]1O[C@@H]1[C@H](O)C[C@@]2(C)[C@]12CO2`, the Potency is 1000 nM (active).

Regarding `COC1CC(O[C@H]2CC[C@]3(C)C4CC[C@]5(C)[C@@H](C6=CC(=O)OC6)[C@@H](OC(C)=O)C[C@]5(O)C4CC[C@@H]3C2)OC(C)C1O[C@@H]1O[C@H](CO)[C@@H](O)[C@H](O)[C@H]1O` (some centres undefined), the Potency was 1120 nM (active).

On to `Cc1c(Cl)c(OCC(=O)N2CCN(C)CC2)nc2sc(C(=O)NC3CC3)c(N)c12`, for which the Potency result was “inactive”.
